{"source": "PubChem BioAssay (NCI)", "note": "“And” between values parts separate entries of the source, which are not always exact repeats. Equal entries are not always repeated. This is part of a sample that, as a whole, favours compounds with a hit. Of some 83,000 tested, about 20% had one in any assay.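 Cells were grown in 96-well plates and exposed to the test compound at a single concentration for 48 hours; results are reported as percent growth, with values below 10 considered active.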 The source made the active and inactive calls.", "data": [{"system": "MDA-MB-468 breast", "assay": "NCI-60 one-dose screen, 48 h (100 = growth as untreated, 0 = no growth, -100 = all killed)", "settings": "10 µM unless noted", "values": [{"smiles": "COc1ccc(-c2ccc(-c3ccc(C(=N)N)nc3)s2)cc1", "growth": "-69.9% (active)"}, {"smiles": "COc1ccc(C(=O)CC#N)cc1", "growth": "103% (inactive)"}, {"smiles": "COc1cc(/C=C/c2cc(/C=C/c3ccc(O)c(OC)c3)n(C(=O)Nc3ccc(F)c(Cl)c3)n2)ccc1O", "growth": "-27.6% (active)"}, {"smiles": "CN(C)CCC(=O)c1ccc(Cl)cc1", "growth": "97.3% (inactive) and 97.2% (inactive)"}, {"smiles": "COS(=O)(=O)c1ccc(Br)cc1", "growth": "102% (inactive)"}, {"smiles": "CN1CCN(Cc2ccc(NC(=O)c3cncc(C#Cc4cnc(N)c5ncccc45)c3)cc2C(F)(F)F)CC1", "growth": "-43.8% (active)"}, {"smiles": "NNC(=O)Nc1ccccc1", "growth": "104% (inactive)"}, {"smiles": "Cc1cc(O)c(=O)cc2c1C[C@H]1CC(C)(C)/C=C/C[C@]3(C)Oc4cc(=O)c(O)cc(C)c4C[C@H]3C[C@H](O)[C@@]1(C)O2", "growth": "-16.7% (active) and -22.9% (active)"}, {"smiles": "O=[N+]([O-])c1ccc(NCSc2ccc(Cl)cc2)cc1", "growth": "98.6% (inactive)"}, {"smiles": "O=C(Nc1ccccc1)c1ccco1", "growth": "103% (inactive)"}, {"smiles": "Oc1ccc(N=Nc2ccccn2)c(O)c1", "growth": "-2.78% (active)"}, {"smiles": "O=C(N/N=C/c1ccccc1O)C(O)(c1ccccc1)c1ccccc1", "growth": "38.2% (inactive)"}, {"smiles": "Cc1ccc(-c2nc(SCC(=O)Nc3nc(-c4ccc(Cl)cc4)cs3)[nH]c(=O)c2C#N)cc1", "growth": "117% (inactive)"}, {"smiles": "O=C1/C(=C/c2cccc([N+](=O)[O-])c2)COc2ccc(O)c(O)c21", "growth": "-47.8% (active)"}, {"smiles": "Cc1cccc(NC(=O)c2sc3nc4c(cc3c2N)CCCC4)c1C", "growth": "19.3% (inactive)"}]}]}
